PubChem BioAssay AID1839 (Johns Hopkins Ion Channel Center, 2009)
Out of some 2,400 compounds screened, about 220 (9.2%) were called active. The sample as a whole holds a higher share of actives than the screen did. Values without a mark were called inactive.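 Rule for the calls: active = signal change above the mean of dofetilide-free buffer controls plus 3 SD, so a positive margin; inactive = the rest.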

Test: thallium signal changes without hERG – cell-based, CHO-K1 parental line, FluxOR thallium flux, counter-screen for hERG block protection project, confirmation (AID 1839);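 note: compounds applied alone with no dofetilide to cells lacking hERG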
Conditions: CHO-K1 parental cells, FluxOR thallium flux fluorescence; at 10 µM

SMILES	signal change vs control minus 3*SD hit threshold (margin above threshold, higher = more increase)
C=CCn1c(O)c(N=NC(=S)Nc2ccc(OC)cc2)c2ccccc21	-17.1%
CN1C(=O)/C(=N\OC(=O)c2cccc3ccccc23)c2ccccc21	-18.7%
COc1ccc(C(=O)Nc2ccccc2C(=O)O)cc1Cl	-30.4%
CCOc1cc(N2CCOCC2)c(OCC)cc1NC(=O)CCC1CCCC1	-19.4%
COc1ccc(S(=O)(=O)Nc2ccc(O)c3ccccc23)cc1	-41.6%
CCOC(=O)NC(=S)Nc1ccc(C(C)(C)C)cc1Br	-0.4%
Cn1c(=S)[nH]c2scc(-c3cccs3)c2c1=O	27.9% (active)
COc1cccc2sc(Nc3nnc(-c4ccccc4Cl)o3)nc12	-16%
COc1ccc(C(=O)NNC(=O)C(=O)NC2CCCCC2)cc1	-33.5%
CCOC(=O)c1sc2nc(Cc3ccc(Cl)cc3)[nH]c(=S)c2c1C	-19.8%
Fc1cccc2sc(Nc3nnc(-c4ccccc4)o3)nc12	39.2% (active)
COc1cccc(-c2nnc(Nc3nc4c(F)cccc4s3)o2)c1	-7.5%
O=C(O)/C=C/C(=O)Nc1ccc(OC(F)(F)F)cc1	-22.2%
Cc1cc(-c2csc3nc[nH]c(=S)c23)cc(C)c1C	-3.4%
CCOc1ccccc1NC(=S)NC(=O)c1ccco1	-16.7%
CC1=[N+]([O-])C(C)(C)C(c2ccc(Br)cc2)=[N+]1[O-]	-17%
COc1cc(NC(=O)CCCOc2ccc(Cl)cc2Cl)c(C(=O)O)cc1OC	-17.7%
CCOC(=O)c1c(NS(=O)(=O)Cc2ccccc2)sc2c1CCCC2	-0.7%
CC(C)c1ccc(/C=N/n2c(COc3ccccc3)n[nH]c2=S)cc1	-21.3%
O=c1c2ccccc2nc(-c2ccccc2)n1O	-24.1%
CC(C)c1nc2sc3c(=S)nc[nH]c3c2c2c1CCC2	-10.6%
CN(C)c1ccc(C(CNS(=O)(=O)c2ccc([N+](=O)[O-])cc2)N2CCCC2)cc1 (stereo not given)	-29%
Cc1cccc(N/C(N)=N/c2nc(C)cc(=O)[nH]2)c1	-33%
COc1ccc(-c2cc(C(F)(F)F)nc(SCC(=O)NCc3cccs3)n2)cc1	-17.2%
C[n+]1ccccc1COc1ccc(C(C)(C)C)cc1	-20.4%

SMILES	signal change vs control minus 3*SD hit threshold (margin above threshold, higher = more increase)
Cc1ccc(NC(=S)c2nc3ccccc3s2)cc1	-24.9%
CCOc1ccc2nc(N3C(=O)/C(=C/c4ccccc4)NC3=S)sc2c1	-18.8%
CCOC(=O)C1=C(c2ccccc2)NC(=O)NC1c1ccc(OC)c(OC)c1 (stereo not given)	-32.6%
C=CCN(CC=C)C(=S)NC(=O)c1ccc(OC)c(Br)c1	4.6% (active)
COc1ccc(OC)c(S(=O)(=O)NCc2cn3cccc(C)c3n2)c1	-37.6%
Cc1nn(-c2ccccc2)c(Cl)c1/C=C1\SC(=S)NC1=O	26.5% (active)
C/C(=C\C(=O)c1ccccc1)NNC(=O)c1ccc(Cl)cc1	-4.7%
O=C(CCN1C(=O)/C(=C\C=C\c2ccccc2)SC1=S)Nc1cccc(C(=O)O)c1	-27.2%
O=C(NC(=S)N1CCc2ccccc21)c1ccccc1Br	48.4% (active)
CCN(CC)C(=O)CN1C(=O)c2cccc3cccc(c23)C1=O	-21.1%
COc1ccccc1C(=O)NNC(=S)NC(=O)c1sc2ccccc2c1Cl	-27.2%
COc1ccc(OC)c(NC(=O)C(=O)NNC(=O)C23CC4CC(CC(C4)C2)C3)c1	42.5% (active)
CSc1cccc(NC(=O)CN2C(=O)c3ccccc3S2(=O)=O)c1	-50.6%
COc1ccc2nc(/N=C/c3c(C)[nH]n(-c4ccc(C)cc4)c3=O)sc2c1	62.6% (active)
Cc1ccccc1NC(=O)CN1C(=O)S/C(=C\c2ccc(-c3cccc(C(=O)O)c3C)o2)C1=O	-33.5%
CC(C)CCn1c(=S)[nH]c2ncccc2c1=O	-18.3%
O=[N+]([O-])c1ccc(CSc2nnc(SCc3ccc(Cl)cc3)s2)cc1	-24.5%
COc1ccccc1C(=O)NNC(=O)C(=O)Nc1ccc(C)cc1	59.6% (active)
COc1ccc(-n2nc(C(=O)NCC(=O)NCc3ccc(F)cc3)c3ccccc3c2=O)cc1OC	-26.4%
Cc1ccc(S(=O)(=O)NC(=S)NC2CCCCC2)cc1	-13%
C=CCn1c(=S)[nH]c2scc(-c3cccs3)c2c1=O	37.4% (active)
Cc1cc(-c2cccnc2)c(C#N)c(SCc2cccc(F)c2)n1	-37.3%
CCC(C)c1ccccc1NC(=S)NC(=O)c1ccco1 (stereo not given)	40% (active)
CCCCNC(=O)N1CCCC(C(=O)c2cc(C)c(OC)c(C)c2)C1 (stereo not given)	-38%
CCOC(=O)c1sc(=S)n2c1[nH]c(=O)c1ccc(C(=O)OC)cc12	27.7% (active)
